Screening results: PubChem, several laboratories
TIM10 inh: growth inhibitors of TIM10 yeast strain; S. cerevisiae TIM10 strain growth, BacTiter-Glo luminescence, 24 h; inhibition, % at 10 µM; hit rate 1.4% among 330,000; AID 463195;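 active means inhibition of 40% or more at the single tested concentration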;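 further: wild-type TIM10 isogenic control strain grown at permissive 25 °C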
EBI2 antag: blocks human EBI2 receptor beta-arrestin signaling | EBI2 beta-arrestin recruitment, luminescence, 7a,25-OHC stimulated | inhibition, % at 5 µM | hit rate 0.81% among 360,000 | AID 651636; in the data active means inhibition above about 38%;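 further: enzyme fragment complementation signal reports receptor beta-arrestin coupling in cells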
Target sequence (P32249 whole entry, looked up, the tested form may be a part): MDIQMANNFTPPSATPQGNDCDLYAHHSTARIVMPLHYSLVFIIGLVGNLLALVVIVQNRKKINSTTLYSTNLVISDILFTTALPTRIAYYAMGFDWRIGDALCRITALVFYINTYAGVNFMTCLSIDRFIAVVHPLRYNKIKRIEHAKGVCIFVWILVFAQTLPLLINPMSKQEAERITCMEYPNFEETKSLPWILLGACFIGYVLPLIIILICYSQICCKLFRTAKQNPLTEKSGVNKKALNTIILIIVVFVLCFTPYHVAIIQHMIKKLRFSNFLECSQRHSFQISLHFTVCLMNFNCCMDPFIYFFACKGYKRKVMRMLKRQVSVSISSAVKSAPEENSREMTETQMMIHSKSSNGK
SKKanGAS inh: blocks kanamycin growth of S. pyogenes SKKanGAS strain | inhibition, % at 7.5 µM | BacTiter-Glo, 6 h | AID 1662 | hit rate 1.3% among 300,000;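 active means mean replicate score, as percent of positive control median, at least 50; inconclusive means mean below 50 but one replicate at or above 50; inactive means mean and every replicate below 50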;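 further: strain carries kanamycin resistance gene driven by streptokinase promoter and grows in 40 µg/ml kanamycin; loss of luminescence reflects streptokinase promoter inhibition or plain growth inhibition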
tim10-1 inh: growth inhibitors of tim10-1 mutant yeast; S. cerevisiae tim10-1 ts strain growth, BacTiter-Glo, 24 h; hit rate 2.2% among 330,000; inhibition, % at 20 µM; AID 463190;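 active means inhibition of at least 40%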;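 further: mutant grown at 25 °C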
tim23-1 inh: growth inhibitors of tim23-1 mutant yeast | S. cerevisiae tim23-1 growth, BacTiter-Glo luminescence, 24 h | inhibition, % at 20 µM | hit rate 1.3% among 330,000;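 active means growth inhibition of the mutant yeast at or above 50%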;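 further: temperature-sensitive mutant grown at 25 °C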
PfHsp90 set2: reduces growth (ATP signal) of yeast expressing P. falciparum Hsp90; S. cerevisiae expressing PfHsp90, BacTiter-Glo ATP, 48 h; yeast lacking PDR1 and PDR3 efflux regulators; hit rate 0.32% among 310,000; inhibition, % at 9.4 µM; AID 504621;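 active means every replicate shows inhibition above about 80%, whatever the replicate mean, limit read from the data; inconclusive means mean inhibition reaches the set limit but some replicate falls short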
Hits are given with their value; n = inactive; u = inconclusive; x = no result shown. This is a sample that favours compounds with a hit; in the whole collection about 4.7% have one here.

SMILES	TIM10 inh	EBI2 antag	SKKanGAS inh	tim10-1 inh	tim23-1 inh	PfHsp90 set2
COc1ccc(C(=O)/C=C/Nc2ccc([N+](=O)[O-])cc2C)c(OC)c1	n	n	n	n	n	n
Cc1ccccc1NC1=C/C(=N\S(=O)(=O)c2ccc(C(=O)O)cc2)c2ccccc2C1=O	n	n	95	n	n	n
S=C(NCc1ccco1)Nc1ccc(Cl)cn1	n	n	n	n	n	n
CC(C)CN(Cc1cc(=O)oc2cc3c(cc12)CCCC3)CC(C)C	n	n	53.9	n	n	n
CC(OC(=O)CCCN=C1NS(=O)(=O)c2ccccc21)C(=O)NC1CCCCC1C (stereo not drawn)	n	n	n	n	n	n
COc1ccc(C#Cc2ccc3c(c2)c(=O)c2ccccc2n3C)cc1	n	n	91.3	n	n	n
CCOC(=O)c1sc(N2C(=O)C(O)=C(C(=O)c3ccc(C)o3)C2c2ccc(OC)c(OC)c2)nc1C (stereo not drawn)	n	n	n	n	n	n
FC(F)(F)c1ccc(CN2C[C@@H]3C(c4ccc(Cl)nc4)C4(c5ccccc5)CC3(C4)[C@H]2c2ccccc2)cc1 (stereo partly drawn)	n	n	n	n	n	n
COC(=O)C1=C(C(=O)OC)SC(=C2C(=S)C(C)(C)N(C(=O)CC(C)C)c3ccccc32)S1	n	56	n	n	n	n
COc1cc2nc(=S)n3[nH]c(CCn4nc(C)cc4C)nc3c2cc1OC	n	n	51	n	n	n
COc1ccc(-n2c(C)cc(C(=O)CCl)c2C)cc1	n	n	n	n	n	n
CC(C)N1C(=O)/C(=C\c2nc3ccccc3c(=O)n2-c2ccccc2)c2ccccc21	x	55	n	x	x	n
CNC(=O)C[C@H]1C(=O)N(c2ccc(OC)cc2)C[C@@H]1C	x	n	x	x	x	x
COc1cc(-c2nc(-c3ccc4c(c3)-c3ccccc3S4(=O)=O)c(-c3ccccc3)[nH]2)cc(OC)c1O	n	n	66.1	n	n	x
Cc1c(C(=O)N/N=C/c2cccnc2)nnn1-c1nonc1N	n	n	n	n	n	n
CCOc1ccc(-n2cc(C(=O)NCCOC)c3cc(OC)c(OC)cc3c2=O)cc1	n	n	n	n	n	n
COc1cccc(COC(=O)c2ccc3c(=O)n4c(nc3c2)CCC4)c1OC	n	n	u	n	n	n
Cc1cc(N/N=C/c2c(O)ccc3ccccc23)nc(-c2ccccc2O)n1	n	n	85	n	n	n
O=C(CCSc1nnc(-c2ccncc2)o1)Nc1ccc(Cl)cc1	n	n	n	n	n	96
CCOC(=O)c1c(C)[nH]c(C2=NNC(=NC3CC3)SC2)c1C	n	n	n	n	n	n
CC(/C=C1\SC(=S)N(NS(=O)(=O)c2ccccc2)C1=O)=C\c1ccccc1	n	n	57.3	n	n	n
C=C1CCN(C(C(=O)OC)C(C)C)S(=O)(=O)c2ccccc21 (stereo not drawn)	n	n	n	n	n	n
CC(C)Cc1nnc(NC(=O)CCC(=O)NCCc2ccc(Cl)cc2)s1	n	n	n	n	n	n
Nc1ccc2nc(-c3cc(Cl)c(N)c(Cl)c3)[nH]c2c1	n	n	63	n	n	n
Fc1ccc(-c2[nH]ncc2CN2CCN(c3ccc(F)cc3)CC2)cc1	n	n	n	n	n	n
SMILES	TIM10 inh	EBI2 antag	SKKanGAS inh	tim10-1 inh	tim23-1 inh	PfHsp90 set2
Cc1ccc(Cl)cc1N1CCN(Cc2nc3c(c(=O)[nH]c(=O)n3C)n2Cc2ccccc2F)CC1	n	n	79	n	n	n
Cc1cccc(NC(=O)CSCC(=O)NCc2ccco2)c1	n	n	n	n	n	n
CC(C)=C[C@H]1C[C@H](C)[C@H]2CC[C@H](C)c3c(O[C@@H]4O[C@@H](C)[C@@H](O)[C@@H](O)[C@@H]4O)c(O)c(C)c1c32	x	n	x	x	x	x
COc1ccccc1NC(=O)Nc1ccc(F)c(F)c1	n	n	n	n	n	n
C/C(=N\NC(=S)NCc1ccccc1)c1ccc2ccccc2c1OC(F)F	n	n	67.2	n	n	n
O=C1S/C(=C\c2ccc(N3CCOCC3)o2)C(=O)N1Cc1ccc(F)cc1	n	47	x	n	n	n
CCSc1nnc(NC(=O)c2ccc(Br)s2)s1	n	n	n	n	n	n
O=C(Nc1ccccc1C(=O)Nc1nnc(C(F)(F)F)s1)c1ccccc1Cl	n	n	101	n	n	n
CC(/C=C1\SC(=S)N(c2ccc(C(=O)O)cc2)C1=O)=C\c1ccccc1	n	n	115.7	n	n	n
O=C1C(=C(I)I)c2ccccc2-c2ccccc21	x	n	x	x	x	106
CN(C)c1ccc(C(=O)Nc2nnc(-c3ccc(Cl)cc3)o2)cc1	n	n	91	n	n	n
Fc1ccc(C(CCNCc2ccccn2)c2ccc(Cl)cc2)cc1 (stereo not drawn)	n	n	64.4	n	n	n
COC(=O)c1ccccc1NC(=O)c1cccc(NC(=O)C(C)C)c1	n	n	n	n	n	n
COc1ccc(/C=N/OCC(=O)N=Nc2c(O)[nH]c3ccc(Br)cc23)cc1OC	n	n	n	n	n	n
CC(C)[C@@H](C(=O)NC1CCCC1)N1C(=O)N2CCc3c([nH]c4ccccc34)[C@@]2(C)C1=O	n	n	68	n	n	n
C[C@@H](C(=O)NCc1ccccc1)[C@@H]1C[C@@]1(C)[C@@H](NC(=O)OCc1ccccc1)c1ccccc1	n	n	n	n	n	x
COc1ccc(C(=O)/C=C/c2ccc(O)cc2)c(O)c1CC=C(C)C	n	n	89	n	n	n
O=S(=O)(Nc1cccc2cccnc12)c1ccccc1	n	62	u	n	n	n
Nc1c(S(=O)(=O)c2cccc(Cl)c2)c2nc3ccccc3nc2n1/N=C/c1ccc(O)c(O)c1	n	x	95	n	n	x
CC(C(=O)NC1C(=O)N2C(C(=O)O)=C(CSc3nnnn3C)CSC12)n1cc(Cl)cn1 (stereo not drawn)	n	n	105	n	n	n
N#CC(c1ccc(O)cc1)N1CCN(C(C#N)c2ccc(O)cc2)CC1 (stereo not drawn)	x	n	x	x	x	n
N#Cc1ccc(OCC(=O)N2CCN(c3ccc(C(F)(F)F)cn3)CC2)cc1	n	58.6	x	n	n	n
Cc1nnc(-c2ccc(N3CCOCC3)c([N+](=O)[O-])c2)o1	n	n	x	n	n	n
Cc1cc(OC(=O)c2cc(F)c(F)cc2Cl)nc(C)n1	n	n	n	n	n	n
CCOC(=O)c1c(-c2ccc(OC)cc2)csc1/N=C/C1=C(O)CCCC1=O	n	n	57.3	n	n	n
SMILES	TIM10 inh	EBI2 antag	SKKanGAS inh	tim10-1 inh	tim23-1 inh	PfHsp90 set2
COc1ccc(C(=O)Nn2cnc3scc(-c4cccs4)c3c2=O)c(O)c1	n	n	n	n	n	x
O=S(=O)(Nc1ccc(O)c(Sc2nc3ccccc3s2)c1)c1cccc2ccccc12	n	n	80.7	n	n	n
CCNC(=S)NNC(=O)c1cc(CC(C)C)nc2ccccc12	n	n	n	n	n	n
O=c1oc(-c2ccccc2)cc2ccccc12	x	n	x	x	x	x
Cc1ccc(NC2=C(Cl)C(=O)OC2OC(=O)c2ccc(C)cc2)cc1 (stereo not drawn)	n	n	n	n	n	n
Cc1ccc(S(=O)(=O)CCC(=O)OCC(=O)Nc2ccc(N3CCOCC3)cc2)cc1	n	n	n	n	n	n
